Screening data (PubChem BioAssay)
MPTP block = blocks calcium-induced mitochondrial swelling | isolated mouse mitochondria, Ca2+ swelling absorbance, 30 min | inhibition, % at 10 µM | 1.4% of 360,000 active | AID 602449;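 active = inhibition of 50% or more, scaled per plate between neutral and stimulator controls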;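 note: 0% = DMSO wells given calcium and 100% = 1 mM EGTA wells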
ADAM17 inh = ADAM17 inhibition, QFRET primary screen. P78536. recombinant ADAM17, EDANS/DABCYL FRET peptide cleavage. inhibition, % at 6.95 µM. 0.83% of 370,000 active;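 active = inhibition above the mean of compounds lying between control limits plus 3 SD, set per campaign, cut at about 8.5% in these data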;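 note: 0% = DMSO-only wells as the low control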
Target sequence (P78536 215-824 limits assumed): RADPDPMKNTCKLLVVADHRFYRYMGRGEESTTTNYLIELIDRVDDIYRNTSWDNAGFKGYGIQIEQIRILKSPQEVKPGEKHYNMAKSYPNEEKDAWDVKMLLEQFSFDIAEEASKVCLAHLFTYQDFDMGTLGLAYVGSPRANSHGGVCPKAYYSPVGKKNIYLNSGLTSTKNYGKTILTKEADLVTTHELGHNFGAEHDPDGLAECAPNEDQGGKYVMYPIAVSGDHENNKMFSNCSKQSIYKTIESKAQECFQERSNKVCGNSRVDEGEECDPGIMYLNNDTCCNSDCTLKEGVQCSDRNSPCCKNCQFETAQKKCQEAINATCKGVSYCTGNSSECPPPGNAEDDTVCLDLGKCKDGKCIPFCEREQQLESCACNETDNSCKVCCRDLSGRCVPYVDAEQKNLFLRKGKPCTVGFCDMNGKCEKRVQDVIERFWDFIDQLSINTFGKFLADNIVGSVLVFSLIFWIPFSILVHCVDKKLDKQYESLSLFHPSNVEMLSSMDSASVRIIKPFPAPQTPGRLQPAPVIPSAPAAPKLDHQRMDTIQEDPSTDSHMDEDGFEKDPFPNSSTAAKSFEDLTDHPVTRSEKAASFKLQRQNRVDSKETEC
ADAM10 inh = inhibits human ADAM10. 0.62% of 370,000 active. recombinant ADAM10, EDANS/DABCYL FRET peptide cleavage, 3 h. AID 720582. O14672. inhibition, % at 7 µM;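 active = inhibition above a per-campaign cutoff equal to the mean of compounds falling between control-based bounds plus 3 SD, cut at about 20% in these data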;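 note: 0% = DMSO wells while the 100% control is not disclosed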
rCAG binder = r(CAG) repeat RNA binding; inhibition, % at 3 µM; AID 651821; 1.3% of 370,000 active; TO-PRO-1 dye displacement fluorescence;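 active = inhibition above the plate cutoff, the mean of all test compounds on that plate plus 3 SD, cut at about 35% in these data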;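 note: 0% = DMSO alone and 100% = 100 µM mitoxantrone as full dye displacement; higher means more dye released from RNA so lower well fluorescence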
KLK7 zymogen act = proKLK7 (human) activation, primary screen | P49862 | purified proKLK7, EDANS-DABCYL substrate fluorescence; 100% is mature enzyme control, 0% vehicle | activation, % at 7 µM | 0.9% of 370,000 active;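 active = activation above the mean of all tested compounds plus 3 SD, computed per campaign excluding outliers beyond control limits, cut at about 13% in these data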
DSG3 Ab inh = human desmoglein-3 autoantibody binding inhibition | P32926 | DSG3-coupled beads, scFv-anti-DSG3-GFP binding, flow cytometry; active compounds read low | binding (percent of control), % at 10 µM | 0.48% of 310,000 active | AID 588358;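 active = binding more than 3 SD below its plate's average and above zero; inconclusive = below that plate limit but binding exactly zero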;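 note: hits lower antibody fragment binding to DSG3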
MPTP counter = mitochondrial membrane potential, counter-screen; shares compounds with MPTP block; isolated mitochondria, Rhodamine 123 fluorescence; AID 624504; inhibition, % at 10 µM; 78% of 5,000 active; in the data active = inhibition above about 22%;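 note: 0% = DMSO vehicle and 100% = positive control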
MPTP swell DR = dose response confirmation of mitochondrial permeability transition pore inhibitors; shares compounds with MPTP block; isolated mitochondria swelling, absorbance; IC50, µM; 58% of 780 active; in the data active = IC50 below about 20 µM
MPTP cs DR = counter-screen for mitochondrial permeability transition pore inhibitors, dose response; shares compounds with MPTP block; isolated mitochondria counterscreen, fluorescence read-out; IC50, µM; 49% of 780 active; AID 651564; in the data active = IC50 below about 80 µM
Active calls of the source: *; i = inactive; u = inconclusive; x = not tested or not shown. Shown are actives, neighbours in structure and some others; about 4.7% of the full set was active somewhere.

SMILES	MPTP block	ADAM17 inh	ADAM10 inh	rCAG binder	KLK7 zymogen act	DSG3 Ab inh	MPTP counter	others
Cc1ccc(S(=O)(=O)NCc2ccncc2)cc1C	77*	2	-1	1	0	95	76*
CCOC(=O)Cc1nnc2c(Nc3ccc(Cl)cc3)nc3nonc3n12	94*	3	-2	11	0	114	87*
N#Cc1ccc(NC(=S)Nc2ccccc2)cc1	90*	2	7	-2	0	105	92*
CC(=O)N1CCN(c2ccc(N3CCN(Cc4ccccc4)[C@H](C)C3)c(C)c2)[C@@H](C)C1	x	2	-6	2	1	x	x
COC(=O)C1(C(=O)OC)C[C@H](c2cccs2)N(Cc2ccccc2OC)[C@@H]1c1ccc(F)cc1	5	2	3	8	0	x	x
COC(=O)[C@]12C[C@H](CC(=O)N3CCN(C(=O)C4CC4)CC3)C(=O)N(CCC3=CCCCC3)C1=C[C@H](COCc1ccccc1)O[C@@H]2C	x	-4	2	3	0	x	x
O=C(CSc1nc2ccc(Cl)cc2[nH]1)NC1CCCc2ccccc21 (centres undefined)	63*	2	-1	-1	1	91	62*
COc1ccc(C(C#N)=Cc2ccccc2OC)cc1	-2	1	-15	2	1	104	x
Cc1ccc2nc(/C(C#N)=C\c3ccc(Oc4ccc([N+](=O)[O-])cn4)cc3)[nH]c2c1	65*	-6	-10	18	0	x	19	MPTP swell DR=>100;MPTP cs DR=10*
COc1cccc(NC(=O)c2ccccc2C(F)(F)F)c1	-3	-2	1	2	1	x	x
CNc1cccc(-c2cccc(C(=O)N3CCOCC3)c2)n1	0	-14	-41	2	1	x	x
Cn1c(NCc2cccnc2)nc2cc(-c3ccc(C(=O)N4CCOCC4)cc3)sc2c1=O	0	-44	-175	3	5	x	x
CC1=C/C(=N\OS(=O)(=O)c2ccccc2)C(C)=CC1=O	98*	x	x	x	x	69	100*
CCOC(=O)c1c(NC(=O)C(NCCN(C)C)c2ccccc2)sc2c1CCCC2 (centres undefined)	81*	-2	-3	13	0	u	-11
Cc1cccc(NS(=O)(=O)c2ccc(NS(=O)(=O)c3cccs3)cc2)c1	1	0	3	29	0	108	x
O=[N+]([O-])c1ccc(/C=C/c2nc3ccc([N+](=O)[O-])cc3[nH]2)cc1	98*	-1	-3	5	0	90	64*
COc1ccc(CNCC(O)COc2ccc(C(C)(C)c3ccccc3)cc2)cc1 (centres undefined)	6	4	14	-3	0	93	x
C1=CC2=NC34CCCCC3CC3=C(CCCC3)N4C2=CC1=NC1CCCCC1 (centres undefined)	14	x	x	x	x	90	x
O=C1c2cc(Cl)ccc2OC2(CCNCC2)C12CC(c1ccccc1)=NO2 (centres undefined)	71*	3	-1	23	0	106	-16	MPTP swell DR=8.9*;MPTP cs DR=>80
Cc1ccc(-c2noc(CCC(=O)NCCCN3CCN(c4cccc(Cl)c4)CC3)n2)cc1	94*	0	5	-5	0	110	14
CC1(c2nnnn2Cc2ccccc2)CCC(=O)N1CCCn1ccnc1 (centres undefined)	-1	-4	-15	1	0	x	x
CN1C(=O)/C(=C\c2cc(N=Nc3ccccc3)ccc2O)SC1=S	100*	2	7	12	-1	99	76*
Nc1ccc(Nc2ccncc2)cc1	0	1	4	0	0	100	x
CC(C)C[C@@H]1NC(=O)[C@H]2C[C@]3(c4ccccc4)c4ccccc4N[C@H]3N2C1=O	x	-4	-13	8	0	x	x
O=C(Nc1ccc(OC(F)F)c(Cl)c1)Nc1ccc2c(c1)OCO2	92*	1	9	7	0	78	88*
SMILES	MPTP block	ADAM17 inh	ADAM10 inh	rCAG binder	KLK7 zymogen act	DSG3 Ab inh	MPTP counter	others
O=S(=O)(NCc1ccncc1)c1ccc(Br)s1	63*	-1	6	2	0	97	96*
CCCCc1cc(=O)oc2cc(C)cc(O)c12	86*	2	1	3	0	100	96*
C=CCC1(CC=C)CCCN1C(=O)c1cc(COc2cncc(Cl)c2)on1	77*	-1	12	-9	0	x	96*
CCCCCNC(=O)C(c1cc2ccccc2o1)n1c(=O)c(-c2cc3ccccc3[nH]2)nc2ccccc21 (centres undefined)	3	-33	-75	23	-1	x	x
COC(=O)[C@]12C[C@H](CC(=O)NCc3cccs3)C(=O)N(Cc3ccccc3)C1=C[C@H](COCc1ccccc1)O[C@@H]2C	x	-1	0	7	1	x	x
CC(=O)Nc1ccccc1OCC(=O)c1cc(C)n(Cc2cccs2)c1C	100*	-1	1	-3	1	106	94*
Cc1ccc(-c2nc3cccnc3o2)cc1NC(=O)COc1ccc(C(C)(C)C)cc1	85*	1	0	2	0	111	23*
CCOc1ccc(N(CC(=O)Nc2ccc(Br)cc2)S(C)(=O)=O)cc1	1	4	11	2	1	115	x
CN1CCN(C2=Cc3ccccc3Sc3cc(F)ccc32)CC1	98*	2	14	-4	0	x	-9
O=C(Nc1cccs1)OC1CC2CC1[C@H]1CCCCN1C2 (some centres undefined)	x	1	2	3	1	x	x
Cc1ccc(N2C(=O)c3ccccc3C2C(=O)c2cc(C)ccc2O)cc1 (centres undefined)	67*	0	-4	6	0	102	71*
COc1ccccc1C(=O)Nc1ccccc1N1CCN(C(=O)c2ccc(Cl)cc2)CC1	0	3	16	2	-1	u	x
Cc1c(CC(Cl)(Cl)Cl)c2c(n1O)CC(C)(C)CC2=O	72*	-4	-1	6	1	100	47*
O=C(Nc1ccc(Oc2ccccc2)cc1)C1CCN(c2c3c(nc4ncnn24)CCC3)CC1	67*	-2	8	1	0	101	76*
C=CCOC(=O)C1=C(C)NC(SCC(=O)Nc2ccc(C)c(Cl)c2)=C(C#N)C1c1ccco1 (centres undefined)	72*	-1	9	8	0	101	77*
Cc1cc(/C=C2\SC(=S)N(C)C2=O)c(C)n1-c1cccc(O)c1	66*	-1	-2	8	2	93	66*
Cc1cc(C(C)(C)C)ccc1OCCOCCN1CCCC1	54*	-4	-1	-4	1	108	4	MPTP swell DR=12*;MPTP cs DR=24*
